Results as given in PubChem BioAssay (Tox21).
Results filed as inconclusive are left out. Active and inactive are the calls of the source. Unless noted, calls come from the whole dose curve; as a rule, active = well fitted curve in the direction sought with a large enough effect in the repeat runs; inconclusive = weak or mixed curves; inactive = no such curve, though single readings can be large; an effect the other way counts as inactive or inconclusive.

Tests used:
[1] = molecular target: Thyrotropin receptor (Homo sapiens) (UniProt P16473); experiment: qHTS assay to identify small molecule agonists of the thyroid stimulating hormone receptor (TSHR) signaling pathway (AID 1224843; calls by dose curve; note: nearly all actives have a fitted effect of over 45% in size)
Method in brief: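 Cell line HEK293 with TSHR; density 800/well. Exposure 30 min RT. Readout HTRF cAMP (cAMP-d2/anti-cAMP-cryptate), 1 h RT before reading.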

[2] = qHTS assay to identify small molecule agonists of the hypoxia (HIF-1) signaling pathway - cell viability counter screen (AID 1224844; calls by dose curve; note: nearly all actives have a fitted effect of over 50% in size)
Method in brief: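 ME-180 HRE-bla cells, 2,000/well, 0.5% dialyzed FBS; 5 hr settle, 17 hr compound at 37C/5% CO2; CCF4-AM reporter read first, then CellTiter-Glo luminescence after 30 min RT.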

[3] = qHTS assay to identify small molecule agonists of H2AX (AID 1224845; active = well fitted activation curve with a large enough effect in the signal ratio in the repeat runs, not every such curve was filed as active; the % refers to the signal ratio)
Method in brief: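 Wild-type CHO-K1 cells plated overnight, then exposed 3 hr at 37C to compounds at 15 concentrations (0.76% DMSO). Lysed, then HTRF anti-pH2AX(S139)-cryptate/anti-H2AX-d2 detection after 24 hr at room temperature; emissions 665 and 620 nm.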

[4] = qHTS assay to identify small molecule agonists of the hypoxia (HIF-1) signaling pathway (AID 1224846; active = well fitted activation curve with a large enough effect in the signal ratio in the repeat runs, not every such curve was filed as active; the % refers to the signal ratio)
Method in brief: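 Cell line: CellSensor HRE-bla ME-180; 2,000 cells/well; 0.5% dialyzed FBS; 5 h preincubation; DMSO compound pin transfer; 17 h, 37C, 5% CO2; CCF4-AM added; bla FRET signal scored for activation.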

[5] = qHTS RealTime-Glo MT Cell Viability Assay in HEK293 cells - 32 hour (AID 1224868); note: top concentration of the series differs between compounds; nearly all actives have a fitted effect of over 50% in size
Method in brief: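 Nonlytic real-time viability readout: viable cells convert prosubstrate to NanoLuc substrate, giving luminescence proportional to live cell number. HEK293, 600 cells/well, compound added after 5 h, continuous culture at 37 C.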

[6] = A CellTox Green Cytotoxicity Assay to monitor cytotoxicity in HEK293 cells - 0 hour (AID 1224869); note: nearly all actives have a fitted effect of over 50% in size
Method in brief: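 Nonlytic real-time cytotoxicity: HEK293 + CellTox Green reagent plated, 5 h preincubation, pintool compound addition (23 nL in DMSO), 37 C for 40 h, fluorescence measured at successive time points.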

[7] = qHTS assay to identify small molecule agonists of H2AX - cell viability counter screen (AID 1224847; calls by dose curve; note: top concentration of the series differs between compounds; nearly all actives have a fitted effect of over 30% in size)
Method in brief: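 Wild-type CHO-K1 cells (10% FBS medium) were plated overnight at 37C, exposed to compounds at 15 concentrations for 3 hr at 37C (0.76% DMSO final), and viability was read as CellTiter-Glo luminescence after 30 min at room temperature.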

[8] = qHTS RealTime-Glo MT Cell Viability Assay in HepG2 cells - 24 hour (AID 1224867); note: nearly all actives have a fitted effect of over 50% in size
Method in brief: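 Luminescence read-out: viable HepG2 cells reduce a prosubstrate to a NanoLuc substrate, giving a signal proportional to live cell number. Reads taken at 0, 8, 16, 24, 32 and 40 h of compound exposure at 37 C.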

[9] = qHTS assay to identify small molecule antagonists of the estrogen related receptor (ERR) signaling pathway from Tox21 library (AID 1224848); note: nearly all actives have a fitted effect of over 50% in size
Method in brief: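 Screening used an ERR reporter line supplied by NTP, exposed for 18 h at 37 C to library compounds delivered in DMSO. Signal was luciferase luminescence developed with ONE-Glo at room temperature for 30 min.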

[10] = qHTS assay to identify small molecule agonists of the estrogen related receptor (ERR) signaling pathway from Tox21 library (AID 1224849; calls by dose curve; note: nearly all actives have a fitted effect of over 15% in size); conditions: ERR reporter cell line, ONE-Glo luciferase, 18 h; at 92.4 µM (top of the series) unless noted
Method in brief: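 ERR cells, 6 h pre-incubation 37 C/5% CO2; cpd in DMSO pinned; 18 h 37 C; ONE-Glo added, 30 min RT; luminescence read. Agonist mode, qHTS.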
% is set by controls: 0 for no effect and ±100 for the full control effect.

Sequence of Thyrotropin receptor (Homo sapiens) (P16473 whole entry, looked up): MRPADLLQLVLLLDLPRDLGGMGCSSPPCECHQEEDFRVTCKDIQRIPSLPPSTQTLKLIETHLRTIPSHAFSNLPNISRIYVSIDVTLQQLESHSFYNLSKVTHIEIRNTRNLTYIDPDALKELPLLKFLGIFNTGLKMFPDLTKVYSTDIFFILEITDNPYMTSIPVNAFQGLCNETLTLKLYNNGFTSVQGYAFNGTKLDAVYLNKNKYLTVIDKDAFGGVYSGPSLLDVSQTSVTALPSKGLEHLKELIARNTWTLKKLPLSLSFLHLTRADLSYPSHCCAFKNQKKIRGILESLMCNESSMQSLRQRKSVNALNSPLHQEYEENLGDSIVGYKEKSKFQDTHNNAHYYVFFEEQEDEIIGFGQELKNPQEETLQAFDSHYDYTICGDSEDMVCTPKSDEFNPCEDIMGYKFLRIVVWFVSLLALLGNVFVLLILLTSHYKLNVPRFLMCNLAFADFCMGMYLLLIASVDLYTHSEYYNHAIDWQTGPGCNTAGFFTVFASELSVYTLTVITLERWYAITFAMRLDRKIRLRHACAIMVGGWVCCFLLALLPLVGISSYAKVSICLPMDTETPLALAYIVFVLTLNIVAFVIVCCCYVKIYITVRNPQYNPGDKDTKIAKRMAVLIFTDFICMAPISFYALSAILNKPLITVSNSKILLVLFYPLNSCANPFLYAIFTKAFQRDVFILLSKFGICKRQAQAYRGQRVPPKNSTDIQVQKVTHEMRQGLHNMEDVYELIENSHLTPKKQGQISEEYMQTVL

COCCOC(=O)CC#N
inactive: outcome [1] | Potency [2] | outcome [3] | outcome [4] | Potency [5] | Potency [6]

Nc1cc(C(Cl)=C(Cl)Cl)c(S(N)(=O)=O)cc1S(N)(=O)=O
inactive: outcome [1] | Potency [2] | outcome [3] | Potency [7] | outcome [8] | Potency [5] | Potency [6]

Nc1nc2c(ncn2CCC(CO)CO)c(=O)[nH]1
inactive: outcome [1] | Potency [2] | outcome [4] | Potency [7] | Potency [9] | activity change, positive = activation [10] -1.99% [at 42.5 µM] | outcome [8] | Potency [5] | Potency [6]

NC(=O)c1ncn([C@@H]2O[C@H](CO)[C@@H](O)[C@H]2O)c1O
inactive: outcome [1] | Potency [2] | outcome [3] | Potency [7] | outcome [8] | Potency [5] | Potency [6]

CC(C)(C)C(=O)/C=C/c1ccc(Cl)cc1
inactive: outcome [1] | Potency [2] | outcome [4] | Potency [9] | activity change, positive = activation [10] 1.54% | outcome [8] | Potency [5] | Potency [6]

CN(C)CCOC(c1ccc(Cl)cc1)c1ccccn1 (configuration not stated)
inactive: outcome [1] | Potency [2] | outcome [3] | Potency [5] | Potency [6]

CO[Si](OC)(OC)OC
inactive: outcome [1] | Potency [2] | outcome [3] | outcome [4] | outcome [8] | Potency [6]

CC(C)c1ccc2oc3nc(N)c(C(=O)O)cc3c(=O)c2c1
inactive: outcome [1] | Potency [2] | outcome [4] | Potency [7] | Potency [9] | outcome [8] | Potency [5] | Potency [6]
active: activity change, positive = activation [10] 105% [at 42.5 µM]

CC(=O)OC(C)(C)C
inactive: Potency [2] | outcome [3] | outcome [4] | Potency [7] | Potency [9] | activity change, positive = activation [10] 0.24% | outcome [8] | Potency [5] | Potency [6]

CCCCCN(CCCCC)C(=O)C(CCC(=O)O)NC(=O)c1ccc(Cl)c(Cl)c1 (configuration not stated)
inactive: outcome [1] | outcome [3] | Potency [7] | outcome [8] | Potency [5] | Potency [6]

O=C1CC2(CCCC2)CC(=O)N1
inactive: outcome [1] | outcome [3] | outcome [4] | Potency [7] | outcome [8] | Potency [5] | Potency [6]

COc1ccc(N=[N+]([O-])c2ccc(OC)cc2)cc1
inactive: outcome [1] | outcome [3] | outcome [4] | outcome [8] | Potency [5] | Potency [6]

CCn1cc(C(=O)O)c(=O)c2cc(F)c(N3CCN(C)CC3)cc21
inactive: activation [1] -0.535% [at 19 µM] | activation (H2AX phosphorylation) [3] -0.959% [at 31.6 µM] | activation [4] -0.496% [at 15.8 µM] | activity change, negative = cytotoxicity [7] -2.01% [at 31.6 µM] | activity change, negative = cytotoxic [5] 4.88% [at 15.8 µM] | cytotoxicity [6] -2.39% [at 15.8 µM]

COc1cccc(Br)c1
inactive: Potency [2] | outcome [3] | outcome [4] | Potency [7] | Potency [9] | activity change, positive = activation [10] 0.21% | outcome [8] | Potency [5] | Potency [6]

Cc1cc(C)cc(OCC2CNC(=O)O2)c1 (configuration not stated)
inactive: outcome [1] | outcome [3] | outcome [4] | Potency [7] | outcome [8] | Potency [5] | Potency [6]
